The entries come from a sample that favours hits as a whole.
DT40 TDP1 CPT = qHTS for Inhibitors of human tyrosyl-DNA phosphodiesterase 1 (TDP1): qHTS in cells in presence of CPT; Potency, µM (top dose mostly 46.2 µM), usual class: inhibitors; chicken DT40 Tdp1-/-;hTDP1 cells + 20 nM CPT, ATP luminescence, 48 h; 12% of 420,000 active; AID 686979, 2013; further: nearly all actives have a fitted effect of over 55% in size
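Chicken DT40 Tdp1-/- cells stably complemented with human TDP1 were seeded at 400 cells/well in medium containing 20 nM camptothecin, exposed to pin-transferred compounds, and grown at 37 °C for at least 48 hr. Viability was read as ATP luminescence.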
ALOX12 inh = Primary qHTS assay for inhibitors of human arachidonate 12S-lipoxygenase (ALOX12): Round 2. purified 12hLO, xylenol orange hydroperoxide absorbance. 1.1% of 580,000 active. Potency, µM (titrated, usually from 108 µM), usual class: inhibitors. AID 1671190, 2021
Target sequence (P18054 whole entry, looked up): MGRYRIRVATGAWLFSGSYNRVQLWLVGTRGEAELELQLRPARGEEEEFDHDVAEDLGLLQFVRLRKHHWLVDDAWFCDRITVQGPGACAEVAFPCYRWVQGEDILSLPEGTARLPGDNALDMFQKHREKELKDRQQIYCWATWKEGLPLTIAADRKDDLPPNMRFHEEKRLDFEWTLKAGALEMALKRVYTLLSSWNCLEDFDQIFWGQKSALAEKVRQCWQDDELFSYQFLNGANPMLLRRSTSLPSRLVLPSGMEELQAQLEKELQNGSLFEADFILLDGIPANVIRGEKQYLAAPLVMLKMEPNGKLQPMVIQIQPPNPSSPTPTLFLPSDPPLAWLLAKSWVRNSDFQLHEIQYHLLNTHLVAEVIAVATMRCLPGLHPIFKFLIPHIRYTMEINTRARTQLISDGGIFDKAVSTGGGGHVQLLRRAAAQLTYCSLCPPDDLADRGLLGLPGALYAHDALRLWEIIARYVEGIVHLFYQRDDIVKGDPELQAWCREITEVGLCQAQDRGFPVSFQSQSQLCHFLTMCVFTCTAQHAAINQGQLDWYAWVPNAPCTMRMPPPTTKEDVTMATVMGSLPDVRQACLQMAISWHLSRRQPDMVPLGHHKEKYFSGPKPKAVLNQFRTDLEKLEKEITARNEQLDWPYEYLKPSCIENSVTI
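Purified human 12hLO at 150 nM in 25 mM Hepes, 0.01% Triton X-100, pH 7.0, preincubated 15 min at room temperature with compound. Reaction started with 40 uM arachidonic acid, 30 min at room temperature. Hydroperoxide measured by Fe-xylenol orange, 573/405 nm absorbance ratio.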
HT1080 IDH1KD tx = qHTS for induction of synthetic lethality in tumor cells producing 2HG: qHTS for the HT-1080-IDH1KD cell line; Potency, µM (top dose mostly 46.1 µM), usual class: cytotoxic; 2% of 360,000 active; HT-1080 IDH1 knockdown viability, ATP luminescence, 48 h
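Assay cells: HT-1080 with IDH1 knockdown, 750 per well, RPMI/5% FBS. Exposure: 48 h at 37 °C following 2 h pre-incubation. Read: CellTiter-Glo luminescence; fitted concentration-response, curve class assigned.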
DT40 TDP1 no CPT = qHTS for Inhibitors of human tyrosyl-DNA phosphodiesterase 1 (TDP1): qHTS in cells in absence of CPT | DT40 Tdp1-/- hTDP1 cells, no CPT, ATP luminescence, 48 h | Potency, µM (top dose mostly 46.2 µM), hits mostly inhibitors | AID 686978, 2013 | 15% of 420,000 active; further: nearly all actives have a fitted effect of over 55% in size
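Luminescent ATP content (CellTiter-Glo) served as the growth readout. Knockout chicken DT40 cells expressing human TDP1 were exposed to compounds without camptothecin for a minimum 48 hr at 37 °C.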
HT1080NT lethal = qHTS for induction of synthetic lethality in tumor cells producing 2HG: qHTS for the HT-1080-NT fibrosarcoma cell line; HT-1080-NT fibrosarcoma viability, CellTiter-Glo ATP luminescence, 48 h; Potency, µM (doses to about 46.1 µM), usual class: cytotoxic; 1.6% of 360,000 active; AID 686970, 2013;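 further: NT is the 2HG producing partner of a matched IDH1 knockdown line; nearly all actives have a fitted effect of over 55% in size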
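Toxicity toward the 2HG-producing NT line was scored as %Activity, normalised to DMSO and no-cell wells, from CellTiter-Glo luminescence after 48 hours' treatment.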
IL-1B inflam inh = qHTS for Inhibitors of Inflammasome Signaling: IL-1-beta AlphaLISA Primary Screen | THP-1 LPS/ATP IL-1B secretion, AlphaLISA, 16 h; active compounds read low | activity change, % at 57.5 µM | 4.7% of 360,000 active | AID 743279, 2014; in the data active means activity change below about -50%; inconclusive means mostly about -30% to -49%
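THP-1 cells pretreated 1 hr with compounds (up to 57.5 uM final), then stimulated with LPS (250 ng/mL final) plus ATP (1.25 mM final); secreted IL-1B measured by AlphaLISA after 16 hr, decreased signal indicating inhibition.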
Hits are given with their value; . = inactive; ? = inconclusive; / = no result shown; [ ] = another dose, or the depositor's remark. Unless noted, the call rests on the fitted dose curve; in most records, active means well fitted curve in the direction sought with a large enough effect; inconclusive means small, poorly fitted or top-dose-only effect, or another doubt; inactive means no such curve, though single readings can be large; an effect the other way counts as inactive or inconclusive.

SMILES	DT40 TDP1 CPT	ALOX12 inh	HT1080 IDH1KD tx	DT40 TDP1 no CPT	HT1080NT lethal	IL-1B inflam inh
COc1ccc(-c2cc(C(=O)N3CCCC3)c3ccccc3n2)cc1OC	.	?	.	.	.	.
CCCCCC(=O)Nc1cc(S(=O)(=O)N2CCCCC2)ccc1N1CCCCC1	?	.	.	14.6µM	.	.
Cc1cc(C)c2nc(N3CCN(C(=O)c4cccs4)CC3)sc2c1	.	?	.	?	.	-70
O=C(c1cc(S(=O)(=O)N2CCN(c3ccccc3)CC2)ccc1Cl)N1CCCC(C(F)(F)F)C1 (stereo not drawn)	15µM	.	.	?	.	.
CN(C)C(=O)c1cccnc1OC1CCN(C(=O)c2ccc(F)c(F)c2)C1 (stereo not drawn)	/	.	/	/	/	/
COc1ccc2c(C)cc(Sc3nnnn3-c3ccccc3)nc2c1	?	.	.	?	.	-95
Clc1cccc(-n2nnnc2NCc2ccccc2Oc2ccccn2)c1Cl	/	12µM	/	/	/	/
CC(=O)c1c(C)[nH]c(C(=O)COC(=O)CN2C(=O)C3CCCCC3C2=O)c1C (stereo not drawn)	?	.	.	.	.	.
CCN1C(=O)NC(c2ccc(Br)s2)C(C(=O)OC)=C1C (stereo not drawn)	/	.	/	/	/	/
CN(Cc1cccc(-n2cccn2)c1)Cc1cn(C)nc1-c1ccccc1F	?	.	.	?	.	.
O=C(NCc1ccco1)c1sc(=S)n2c1[nH]c(=O)c1ccccc12	.	16µM	?	?	.	-59
Cn1cc(CNC(=O)c2ccc3nc(Cc4ccccc4F)oc3c2)cn1	.	.	.	?	.	.
CC(Oc1ccc2ccc(=O)oc2c1)C(=O)NC(=O)NC1CCCCC1 (stereo not drawn)	/	.	/	/	/	/
CC[C@@H](NCCCn1cnc2c(SC)ncnc21)c1ccccc1	16.4µM	.	.	?	.	.
c1ccc(CCSc2ncnc3nc[nH]c23)cc1	16.4µM	.	.	8.2µM	.	.
NC(=O)c1ccsc1NC(=O)COC(=O)/C=C/c1ccccc1	?	.	.	18µM	.	.
CC(=O)c1ccc(N2C(=O)N(Cc3ccccc3C#N)c3ccccc3S2(=O)=O)cc1	16µM	.	/	?	/	/
c1ccc(-c2cc3nc(NCc4cccs4)nc(NCc4ccc5occc5c4)c3s2)cc1	?	?	18.4µM	?	16.4µM	-88.7
CN(c1ccccc1)c1cc(=O)c2ccnc(N3CCOCC3)c2o1	/	.	/	/	/	/
Clc1ccc2nc(CN3CCCc4ccccc43)cn2c1	13µM	.	?	18.4µM	?	-78.4
CC1Sc2ccc(S(=O)(=O)CCC(=O)NCc3ccccc3)cc2NC1=O (stereo not drawn)	?	.	.	.	.	.
O=C1NCCCCCCN(C(=O)c2cccnc2)[C@H]2C[C@H](C(=O)N3CCc4ccccc4C3)C[C@@H]12	/	.	/	/	/	/
O=C(Nc1nnc(-c2ccncc2)o1)c1ccccc1F	?	.	.	.	.	.
Cc1c(C(=O)NCCS(=O)(=O)N2CCN(c3ccccc3F)CC2)cccc1[N+](=O)[O-]	?	.	?	21µM	?	.
CC(=O)Nc1ccc(NC(=O)c2ccc(COc3ccc(Cl)cc3Cl)o2)cc1	16.4µM	.	/	16.4µM	/	/
SMILES	DT40 TDP1 CPT	ALOX12 inh	HT1080 IDH1KD tx	DT40 TDP1 no CPT	HT1080NT lethal	IL-1B inflam inh
O=C(c1ccc(Cn2c(=O)[nH]c3ccccc3c2=O)cc1)N1CCN(c2ccc(Cl)cc2)CC1	23µM	.	?	16µM	?	.
O=C(c1ccc2c(c1)OCO2)C1CCCN(Cc2cn[nH]c2-c2ccccc2)C1 (stereo not drawn)	.	.	.	.	.	.
COc1cc(C)c(N(C(C)=O)c2ccccc2)c(C)c1	.	.	.[9.24 µM]	.	.	.
CC1CCCCN1S(=O)(=O)c1ccc(NC(=O)c2cccs2)cc1 (stereo not drawn)	?	.	.	?	?	?
CC1CC(C)CN(C(=O)CCNS(=O)(=O)c2ccc3c(c2)CCC(=O)N3)C1 (stereo not drawn)	.	.	.	.	.	.
CCOC(=O)c1nc(NCc2ccccc2OCC)c2ccccc2n1	/	.	/	/	/	/
COCCNc1nnc(SCC(=O)Nc2sc3c(c2C(=O)c2ccccc2)CCCC3)s1	21µM	.	.	?	.	?
COc1ccc(CCNC(=O)C(=O)NCC(c2cccnc2)N2CCN(c3ccccc3)CC2)cc1 (stereo not drawn)	23.1µM	.	/	18.4µM	/	/
OC[C@@H]1CN(Cc2ccc3c(c2)OCO3)C[C@H](n2cnc3c(NC4CC4)ncnc32)O1	?	.	.	21µM	.	.
CCc1ccc(Cc2cnc(NC(=O)C3=Cc4ccccc4OC3)s2)cc1	/	.	/	/	/	/
O=C(Nc1ccccc1Cl)C1CCCN(c2ncnc3nc[nH]c23)C1 (stereo not drawn)	/	.	/	/	/	/
Cc1ccc(CN2CCC(CNC(=O)Nc3cccc(C)c3C)C2)cc1 (stereo not drawn)	?	.	/	?	/	/
Cc1ccc(C(=O)Nc2cnn(-c3ccc(C(=O)NCc4nc(-c5ccccc5)n[nH]4)cc3)c2)c(C)c1	0.92µM	.	/	1.8µM	/	/
COc1cc2cc(CN(C(=O)Nc3ccccc3)C3CCCC3)c(=O)[nH]c2cc1OC	.	.	.	.	.	?
CCOC(=O)Cc1csc(SCC(=O)Nc2cccc(Cl)c2)n1	?	.	.[9.24 µM]	14.6µM	.	.
CCOc1ccc(S(=O)(=O)[C@H]2CS(=O)(=O)C[C@@H]2N2CCC3(CC2)OCCO3)cc1	/	.	/	/	/	/
C=CCOc1ccc(/C=C(\C(=O)c2ccc(OCC)cc2)c2nc3ccccc3s2)cc1	/	.	/	/	/	/
Cc1ccccc1Nc1c(-c2cccs2)nc2cccc(C)n12	15µM	.	/	13µM	/	/
O=C(NCCCn1ccnc1)C(=O)NCC(c1cccnc1)N1CCN(c2ccc(F)cc2)CC1 (stereo not drawn)	?	/	.	?	.	.
CNc1snc(C)c1C(=O)OCC(=O)N(C)c1ccccc1	.	.	.	?	.	.
O=C(NCc1ccco1)C(c1ccncc1)N(C(=O)Cc1cccs1)c1ccccc1 (stereo not drawn)	.	.	.	.	.	.
COc1ccc(S(=O)(=O)N2CCN(c3ccccc3)CC2)cc1-c1noc(C2CCCCC2)n1	/	.	/	/	/	/
COC(=O)[C@]1(CC(C)C)N[C@H](c2ccc(SC3CCCCC3)c(OC)c2)[C@@H]2C(=O)N(C)C(=O)[C@@H]21	?	.	.	18µM	.	?
COc1ccc(/C=N/NC(=O)c2ccc(COc3cccc4cccnc34)cc2)cc1O	?	.	.	13µM	.	.
O=C(NCc1ccccc1)C(c1c(F)cccc1Cl)N(C(=O)c1csnn1)C1CC1 (stereo not drawn)	?	.	.	?	.	.

Screening data deposited in PubChem BioAssay by National Center for Advancing Translational Sciences (NCATS).
